Experiments:
[1] = target: T1, Serine/threonine-protein kinase TBK1 (Homo sapiens) (UniProt Q9UHD2); details: at 10 µM
T1 sequence (whole entry): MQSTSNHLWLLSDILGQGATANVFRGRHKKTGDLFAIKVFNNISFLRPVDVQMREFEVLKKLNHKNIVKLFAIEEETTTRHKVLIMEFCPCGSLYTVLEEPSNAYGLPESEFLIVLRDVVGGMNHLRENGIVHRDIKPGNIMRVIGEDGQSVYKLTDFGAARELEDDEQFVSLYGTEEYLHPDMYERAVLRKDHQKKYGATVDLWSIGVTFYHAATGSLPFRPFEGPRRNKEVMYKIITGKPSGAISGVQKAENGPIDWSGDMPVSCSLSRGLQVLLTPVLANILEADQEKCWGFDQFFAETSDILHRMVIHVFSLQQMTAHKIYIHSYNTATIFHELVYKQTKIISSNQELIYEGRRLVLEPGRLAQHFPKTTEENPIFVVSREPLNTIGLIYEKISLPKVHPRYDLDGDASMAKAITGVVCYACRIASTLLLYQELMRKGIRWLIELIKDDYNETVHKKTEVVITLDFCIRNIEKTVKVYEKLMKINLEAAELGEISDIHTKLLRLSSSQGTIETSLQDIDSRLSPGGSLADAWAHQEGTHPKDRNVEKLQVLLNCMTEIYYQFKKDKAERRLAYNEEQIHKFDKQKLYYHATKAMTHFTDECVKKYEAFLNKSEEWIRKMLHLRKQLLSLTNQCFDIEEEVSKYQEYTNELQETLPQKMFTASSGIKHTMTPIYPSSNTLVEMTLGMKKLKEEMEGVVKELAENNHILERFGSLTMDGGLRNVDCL

[2] = target: T2, TGF-beta receptor type-1 (Homo sapiens) (UniProt P36897); details: at 1 µM
T2 sequence (whole entry): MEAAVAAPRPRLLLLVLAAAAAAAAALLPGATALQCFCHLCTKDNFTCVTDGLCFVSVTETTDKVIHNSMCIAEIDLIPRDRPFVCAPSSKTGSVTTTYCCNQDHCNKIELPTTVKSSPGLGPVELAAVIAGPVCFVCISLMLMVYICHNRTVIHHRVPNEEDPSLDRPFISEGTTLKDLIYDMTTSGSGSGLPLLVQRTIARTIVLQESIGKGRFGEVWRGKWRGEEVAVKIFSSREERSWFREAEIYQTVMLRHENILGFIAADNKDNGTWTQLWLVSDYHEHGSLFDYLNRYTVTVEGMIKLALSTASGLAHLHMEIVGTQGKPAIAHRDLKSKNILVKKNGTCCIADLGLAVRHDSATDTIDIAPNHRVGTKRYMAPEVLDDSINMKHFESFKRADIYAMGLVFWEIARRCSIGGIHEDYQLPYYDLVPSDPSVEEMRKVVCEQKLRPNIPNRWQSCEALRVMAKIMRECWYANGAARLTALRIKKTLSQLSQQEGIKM

[3] = target: T2, TGF-beta receptor type-1 (Homo sapiens); details: at 10 µM
[4] = target: Insulin-like growth factor 1 receptor (Homo sapiens) (UniProt P08069); details: at 1 µM
Chain of Insulin-like growth factor 1 receptor (Homo sapiens) (P08069 31-736 limits assumed): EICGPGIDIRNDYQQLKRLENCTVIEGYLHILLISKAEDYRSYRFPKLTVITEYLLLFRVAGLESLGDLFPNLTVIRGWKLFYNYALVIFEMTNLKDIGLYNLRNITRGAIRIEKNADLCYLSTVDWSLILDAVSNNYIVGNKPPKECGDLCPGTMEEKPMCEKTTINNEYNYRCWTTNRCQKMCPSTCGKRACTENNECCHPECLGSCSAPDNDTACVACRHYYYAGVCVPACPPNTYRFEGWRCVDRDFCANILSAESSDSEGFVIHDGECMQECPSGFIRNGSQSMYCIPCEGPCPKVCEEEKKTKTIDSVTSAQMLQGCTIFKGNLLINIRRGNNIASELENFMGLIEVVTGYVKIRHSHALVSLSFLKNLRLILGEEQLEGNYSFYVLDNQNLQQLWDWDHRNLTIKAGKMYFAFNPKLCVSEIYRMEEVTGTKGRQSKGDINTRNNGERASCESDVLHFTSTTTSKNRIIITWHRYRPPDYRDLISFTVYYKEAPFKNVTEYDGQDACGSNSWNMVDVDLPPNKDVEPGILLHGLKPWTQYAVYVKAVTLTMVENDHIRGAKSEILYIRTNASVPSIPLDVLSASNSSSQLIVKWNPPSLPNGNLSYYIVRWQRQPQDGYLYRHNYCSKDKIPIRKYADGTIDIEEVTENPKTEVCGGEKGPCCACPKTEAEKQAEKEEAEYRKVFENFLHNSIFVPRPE
Chain of Insulin-like growth factor 1 receptor (Homo sapiens) (P08069 741-1367 limits assumed): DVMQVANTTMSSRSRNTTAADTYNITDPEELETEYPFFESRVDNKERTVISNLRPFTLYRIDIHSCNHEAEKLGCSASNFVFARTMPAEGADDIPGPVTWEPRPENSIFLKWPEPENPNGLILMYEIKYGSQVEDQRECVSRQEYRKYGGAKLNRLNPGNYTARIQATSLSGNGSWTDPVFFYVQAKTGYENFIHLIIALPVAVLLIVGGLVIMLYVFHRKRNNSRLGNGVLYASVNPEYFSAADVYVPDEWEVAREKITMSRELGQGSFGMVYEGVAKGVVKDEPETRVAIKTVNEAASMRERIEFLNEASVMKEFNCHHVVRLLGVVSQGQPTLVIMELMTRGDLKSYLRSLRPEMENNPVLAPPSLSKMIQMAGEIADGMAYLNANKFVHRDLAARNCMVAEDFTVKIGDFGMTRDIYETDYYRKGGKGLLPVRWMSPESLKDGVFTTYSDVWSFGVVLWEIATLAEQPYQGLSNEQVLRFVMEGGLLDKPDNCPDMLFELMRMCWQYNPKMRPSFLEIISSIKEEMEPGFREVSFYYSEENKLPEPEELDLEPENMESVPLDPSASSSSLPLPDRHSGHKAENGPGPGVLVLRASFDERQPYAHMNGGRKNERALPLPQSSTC

[5] = target: Insulin-like growth factor 1 receptor (Homo sapiens) (UniProt P08069); details: at 10 µM
[6] = target: T3, Inhibitor of nuclear factor kappa-B kinase subunit alpha (Homo sapiens) (UniProt O15111); details: at 1 µM
T3 sequence (whole entry): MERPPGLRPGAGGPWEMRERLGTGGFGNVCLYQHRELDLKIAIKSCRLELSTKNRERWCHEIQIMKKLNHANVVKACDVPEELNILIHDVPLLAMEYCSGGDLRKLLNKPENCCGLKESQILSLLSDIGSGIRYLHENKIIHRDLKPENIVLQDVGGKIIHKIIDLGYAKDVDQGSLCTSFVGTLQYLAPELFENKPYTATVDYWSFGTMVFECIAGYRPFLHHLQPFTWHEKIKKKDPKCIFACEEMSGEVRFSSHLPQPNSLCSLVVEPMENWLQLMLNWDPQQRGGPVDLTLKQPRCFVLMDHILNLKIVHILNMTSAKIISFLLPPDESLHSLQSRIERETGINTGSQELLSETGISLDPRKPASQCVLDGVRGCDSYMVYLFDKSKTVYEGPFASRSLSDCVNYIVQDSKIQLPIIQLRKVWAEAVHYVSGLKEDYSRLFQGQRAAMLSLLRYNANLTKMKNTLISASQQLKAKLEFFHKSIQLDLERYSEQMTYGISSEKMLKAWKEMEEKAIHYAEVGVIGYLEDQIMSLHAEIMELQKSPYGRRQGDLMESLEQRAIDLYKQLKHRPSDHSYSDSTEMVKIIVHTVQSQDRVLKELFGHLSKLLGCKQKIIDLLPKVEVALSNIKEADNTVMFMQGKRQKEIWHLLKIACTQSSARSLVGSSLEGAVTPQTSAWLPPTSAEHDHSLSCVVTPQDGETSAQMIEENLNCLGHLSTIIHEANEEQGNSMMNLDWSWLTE

[7] = target: T3, Inhibitor of nuclear factor kappa-B kinase subunit alpha (Homo sapiens); details: at 10 µM
[8] = target: T4, Inhibitor of nuclear factor kappa-B kinase subunit beta (Homo sapiens) (UniProt O14920); details: at 1 µM
T4 sequence (whole entry): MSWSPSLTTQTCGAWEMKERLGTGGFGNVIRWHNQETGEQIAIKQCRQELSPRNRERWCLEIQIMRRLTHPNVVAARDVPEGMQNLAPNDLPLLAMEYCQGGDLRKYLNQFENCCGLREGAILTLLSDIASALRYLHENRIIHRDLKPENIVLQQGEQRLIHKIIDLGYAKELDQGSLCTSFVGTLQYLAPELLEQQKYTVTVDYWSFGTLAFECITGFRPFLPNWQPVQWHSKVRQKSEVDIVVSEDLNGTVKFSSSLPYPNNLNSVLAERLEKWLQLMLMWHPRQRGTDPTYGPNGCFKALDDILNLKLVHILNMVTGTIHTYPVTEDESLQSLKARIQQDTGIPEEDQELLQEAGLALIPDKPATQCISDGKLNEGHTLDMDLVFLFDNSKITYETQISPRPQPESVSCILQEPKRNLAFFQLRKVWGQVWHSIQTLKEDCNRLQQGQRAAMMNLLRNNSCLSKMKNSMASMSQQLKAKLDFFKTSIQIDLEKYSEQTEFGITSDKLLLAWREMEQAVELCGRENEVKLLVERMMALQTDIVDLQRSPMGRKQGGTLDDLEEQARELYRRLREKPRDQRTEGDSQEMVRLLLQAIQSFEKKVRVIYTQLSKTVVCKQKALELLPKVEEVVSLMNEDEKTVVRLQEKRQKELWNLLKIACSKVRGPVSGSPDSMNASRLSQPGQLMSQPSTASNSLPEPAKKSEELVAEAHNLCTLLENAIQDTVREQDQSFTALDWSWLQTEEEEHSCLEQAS

[9] = target: T4, Inhibitor of nuclear factor kappa-B kinase subunit beta (Homo sapiens); details: at 10 µM
[10] = target: Insulin receptor (Homo sapiens) (UniProt P06213); details: at 1 µM
Chain of Insulin receptor (Homo sapiens) (P06213 28-758 limits assumed): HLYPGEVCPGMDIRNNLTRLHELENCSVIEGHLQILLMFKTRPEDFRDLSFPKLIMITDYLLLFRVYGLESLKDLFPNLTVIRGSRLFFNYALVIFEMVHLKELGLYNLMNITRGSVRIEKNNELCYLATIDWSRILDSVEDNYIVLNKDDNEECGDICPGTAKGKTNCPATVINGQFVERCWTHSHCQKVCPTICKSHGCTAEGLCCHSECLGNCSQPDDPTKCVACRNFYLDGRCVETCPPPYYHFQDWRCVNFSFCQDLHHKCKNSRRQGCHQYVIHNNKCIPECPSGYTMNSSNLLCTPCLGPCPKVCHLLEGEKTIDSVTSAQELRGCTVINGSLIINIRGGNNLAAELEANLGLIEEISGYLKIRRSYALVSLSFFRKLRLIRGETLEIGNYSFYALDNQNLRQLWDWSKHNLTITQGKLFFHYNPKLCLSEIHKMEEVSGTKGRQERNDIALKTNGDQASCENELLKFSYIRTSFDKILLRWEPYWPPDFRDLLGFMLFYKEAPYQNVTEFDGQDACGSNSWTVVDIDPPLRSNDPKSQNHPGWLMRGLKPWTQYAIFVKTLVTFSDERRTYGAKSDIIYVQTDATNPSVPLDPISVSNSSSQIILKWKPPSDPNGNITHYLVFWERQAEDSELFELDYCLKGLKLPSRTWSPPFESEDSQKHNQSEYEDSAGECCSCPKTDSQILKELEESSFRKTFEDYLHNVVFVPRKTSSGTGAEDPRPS
Chain of Insulin receptor (Homo sapiens) (P06213 763-1382 limits assumed): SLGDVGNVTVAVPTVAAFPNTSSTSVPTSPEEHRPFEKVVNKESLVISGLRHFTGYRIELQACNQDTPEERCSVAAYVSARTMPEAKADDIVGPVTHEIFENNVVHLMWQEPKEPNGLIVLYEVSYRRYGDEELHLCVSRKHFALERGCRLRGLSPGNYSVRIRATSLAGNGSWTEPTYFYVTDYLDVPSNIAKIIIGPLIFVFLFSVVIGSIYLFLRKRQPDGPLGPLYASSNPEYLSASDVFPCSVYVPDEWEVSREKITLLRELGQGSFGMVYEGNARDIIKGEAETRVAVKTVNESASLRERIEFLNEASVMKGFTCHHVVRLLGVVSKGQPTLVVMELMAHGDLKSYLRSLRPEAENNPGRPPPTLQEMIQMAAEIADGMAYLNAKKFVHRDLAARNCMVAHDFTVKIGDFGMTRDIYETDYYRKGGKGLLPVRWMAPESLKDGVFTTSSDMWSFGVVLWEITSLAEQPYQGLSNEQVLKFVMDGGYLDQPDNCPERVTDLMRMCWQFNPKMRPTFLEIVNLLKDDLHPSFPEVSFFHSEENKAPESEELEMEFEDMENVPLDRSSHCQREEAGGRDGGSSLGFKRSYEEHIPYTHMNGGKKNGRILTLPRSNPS

Row | Structure (SMILES) | residual activity [1] [%] | residual activity [2] [%] | residual activity [3] [%] | residual activity [4] [%] | residual activity [5] [%] | residual activity [6] [%] | residual activity [7] [%] | residual activity [8] [%] | residual activity [9] [%] | residual activity [10] [%]
1 | O=Nc1c(-c2c(O)[nH]c3ccccc23)[nH]c2ccccc12 | 1 | 104 | 73 | 40 | 20 | 76 | 57 | 87 | 67 | 17
2 | O=c1c2ccccc2[nH]c(=S)n1CCN1CCC(=C(c2ccc(F)cc2)c2ccc(F)cc2)CC1 | 68 | 95 | 80 | 112 | 93 | 87 | 128 | 114 | 105 | 109
3 | Cc1cncc2cccc(S(=O)(=O)N3CCCN(C(=O)CN)C[C@H]3C)c12 | 55 | 78 | 86 | – | – | 93 | – | – | – | –
4 | CC(=O)c1ccc(N2CCOCC2)cc1O | 70 | 83 | 90 | – | – | – | – | 104 | 102 | –
5 | COc1ccc(S(=O)(=O)N(CCO)c2ccccc2CN(C)C/C=C/c2ccc(Cl)cc2)cc1 | 56 | 97 | 92 | 94 | 93 | 117 | 108 | 115 | 110 | 91
6 | Cc1ccc(S(=O)(=O)/C=C/C#N)cc1 | 81 | 98 | 81 | 88 | 98 | 100 | 100 | 108 | 107 | 94
7 | Cc1ccc(NC2=CC(=O)c3sc(C)nc3C2=O)cc1 | 74 | 90 | 83 | 95 | 92 | 107 | 103 | 106 | 98 | 95
8 | N#CC(C#N)=C(N)/C(C#N)=C/c1ccc(O)cc1 | 72 | 91 | 91 | – | – | 96 | 92 | 99 | 93 | –
9 | COc1ccc(CNc2nc(N(CCO)CCO)nc3c2ncn3C(C)C)cc1 | 55 | 88 | 74 | 94 | 88 | 101 | 102 | 112 | 99 | 99
10 | CO[C@H]1C[C@@H]2CC[C@@H](C)[C@@](O)(O2)C(=O)C(=O)N2CCCC[C@H]2C(=O)O[C@H]([C@H](C)C[C@@H]2CC[C@@H](O)[C@H](OC)C2)CC(=O)[C@H](C)/C=C(\C)[C@@H](O)[C@@H](OC)C(=O)[C@H](C)C[C@H](C)/C=C/C=C/C=C/1C | 55 | 82 | 78 | 96 | 74 | 121 | 148 | 104 | 124 | 107
11 | Oc1ccc(Nc2nc(-c3ccc(Cl)cc3)cs2)cc1 | 80 | 123 | 100 | 103 | 108 | 102 | 134 | 115 | 110 | 112
12 | N#CCCc1ccc2c(c1)-c1[nH]c3ccc([N+](=O)[O-])cc3c1CC(=O)N2 | 13 | 73 | 28 | – | – | – | – | – | – | 118
13 | Oc1ccc(-c2nc(-c3ccc(F)cc3)c(-c3ccncc3)[nH]2)cc1 | 85 | 100 | 40 | 122 | 123 | 90 | 59 | 120 | 91 | 136
14 | O=C(Nc1cccc(Nc2cc(Nc3cccc(C(F)(F)F)c3)ncn2)c1)C1CC1 | 61 | 89 | 77 | 98 | 89 | 108 | 125 | 99 | 96 | 105
15 | CCN(CC)C(=O)c1ccc(Nc2nc(OCC3CCCCC3)c3nc[nH]c3n2)cc1 | 2 | 82 | 50 | 70 | 16 | – | – | 94 | 69 | 95
16 | N#Cc1cnc2cnc(NCc3cccnc3)cc2c1Nc1ccc(F)c(Cl)c1 | 2 | 126 | 123 | – | – | 74 | 58 | 84 | 74 | 136
17 | O=C(O)c1ccc2c3c1cccc3c(=O)n1c3ccccc3nc21 | 4 | 111 | 102 | 113 | 107 | 109 | 106 | 112 | 93 | 117
18 | CC(C)n1cnc2c(NCc3ccccc3)nc(NCCCO)nc21 | 66 | 93 | 81 | 90 | 87 | 116 | 104 | 110 | 94 | 91

From ChEMBL document CHEMBL2218924, “A broad activity screen in support of a chemogenomic map for kinase signalling research and drug discovery” (Biochem J, 2013)
